# According to PubChem BioAssay AID488890 (Southern Research Specialized Biocontainment Screening …, 2010):
# Screen size: about 320,000 compounds; about 1,300 (0.41%) were called active. Not shown: some 3% with an inconclusive outcome. The rule behind the calls is not given here. Only a sample is shown. Entries with a potency or affinity are not part of this list.
# Assay: growth inhibition of non-replicating M. tuberculosis (AID 488890);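 note: plate controls were DMSO cells for no effect and high antibiotic wells for full effect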
# Settings: Mycobacterium tuberculosis non-replicating, at 25 µM, stronger effect = higher value
row,Structure (SMILES),inhibition
1,CC(=O)Oc1ccc([C@@H]2COc3c(ccc4c3C=CC(C)(C)O4)C2)c(OC(C)=O)c1,-2.73%
2,CC1=CC2=NC(=O)/C(=C/c3cccs3)C(=N)N2O1,-5.09%
3,COc1cc(/C=C2/C(=N)N3OC(C)=CC3=NC2=O)ccc1OCCOc1ccc(C)cc1,-6.61%
4,CC(=O)Nc1ccc(OCCOc2ccc(/C=C3/C(=N)N4C=CSC4=NC3=O)cc2)cc1,2.76%
5,COc1cc(/C=C2\C(=N)N3N=CSC3=NC2=O)cc(Br)c1OC(=O)c1ccco1,-3.1%
6,O=C1CN(C(=O)c2cccc(Br)c2)c2ccccc2N1,-8.78%
7,Cc1nnc(NC(=O)CCC(=O)N2CCN(CCOc3cccc4ccccc34)CC2)s1,16.7%
8,CCCCOC(=O)Nc1cc(C(=O)OC)ccc1C(=O)OC,18.2%
9,N#Cc1ccc(OCC(=O)Nc2nc(-c3ccncc3)cs2)cc1,10%
10,Cc1c([N+](=O)[O-])c([N+](=O)[O-])nn1CC(=O)NCc1cccnc1,6.05%
11,Cn1c(=O)c2c(SCCN3CCOCC3)nc(C3CCCC3)nc2n(C)c1=O,19.1%
12,COc1cc(C(=O)N/N=C/c2ccsc2C)cc(OC)c1OC,0.65%
13,CCOc1ccc(C(=O)N/N=C/c2cc([N+](=O)[O-])cs2)cc1,69.5%
14,COc1ccc(CC(=O)OCc2cc(=O)n3cc(Br)ccc3n2)cc1OC,13.9%
15,CCOc1ccc(CC(=O)OCc2cc(=O)n3cc(Br)ccc3n2)cc1,50.5%
16,O=C(OCc1nnc(-c2ccccc2)o1)c1ccc([N+](=O)[O-])o1,64.9%
17,O=C(OCc1nnc(-c2ccccc2)o1)c1cccnc1Cl,6.83%
18,Cc1onc(-c2ccccc2)c1C(=O)OCc1nnc(-c2ccc([N+](=O)[O-])cc2)o1,48%
19,O=C(OCc1nnc(-c2ccccc2)o1)c1ccccc1,73.8%
20,CC(=O)OCc1nc2ccccc2s1,-0.84%
21,CCOC(=O)c1ccc(Cn2c(-c3ccccc3)nnc2-c2ccccc2)o1,11.2%
22,CCOC(=O)c1cccc(COC(=O)c2cccc(-c3nnc(-c4ccccc4)o3)c2)c1,18.4%
23,CCOC(=O)Nc1nc2ccccc2s1,-2.43%
24,Cc1cc(C(=O)CSc2nc3ccc(Cl)cc3[nH]2)c(C)n1Cc1ccco1,13.9%
25,COc1ccc(CN2C(=O)c3cccnc3C2Nc2ccc(C)cc2)cc1 (centres undefined),27%
26,CN(CC(=O)NCc1ccccc1Cl)S(=O)(=O)c1ccc2c(c1)n(C)c(=O)c(=O)n2C,-4.13%
27,CCOC(=O)CC(=O)COc1nc2cc3c(nc2o1)CCCC3,-11.4%
28,NCCCC[C@H](NC(=O)C1CCNCC1)c1nnc(CN)o1,-30.9%
29,CCC/C(=C1/c2ccccc2C(=O)N1c1ccccc1)c1cnc(OC)nc1,24.1%
